Measured values published in ChEMBL document CHEMBL1157539, “Thousands of chemical starting points for antimalarial lead identification” (Nature, 2010).

Tested on: HepG2
Assay: GSK_TCMDC: Percent inhibition of human HepG2 cell line. Test compounds present at 10uM.
Format: functional

Structure (SMILES)	Inhibition [%]
O=C(/C=C/c1ccc(C(F)(F)F)cc1)NCCCCCN1CCCN(C(=O)Nc2ccc(Cl)c(C(F)(F)F)c2)CC1	64
COc1cc(C)c(NC(=O)c2cccc3c(=O)c(C)c(-c4ccccc4)oc23)cc1OC	96
Cl.O=C1Nc2ccc3ncccc3c2/C1=C/Nc1ccc(N2CCN(CCO)CC2)cc1	34
OC(CNCCc1ccccc1)Cn1c2ccc(Cl)cc2c2cc(Cl)ccc21 (stereo unspecified)	53
CC(C)CCNC(=O)[C@@H]1[C@H]2C(=O)N(C3CCCCC3)C(=O)[C@H]2[C@H]2C=C[C@@H]3C(c4ccc(C(C)(C)C)cc4)=NO[C@@H]3N21	0
Cc1[nH]c(C)c(-c2ccc(OCCn3cnc(Cl)c3Cl)cc2)c(=O)c1Br	2
CCCCCOc1ccc(C(O)C(CCC(CN2CCCCCC2)C(O)c2ccc(OCCCCC)cc2)CN2CCCCCC2)cc1.Cl (stereo unspecified)	99
CS(=O)(=O)CCNCc1cccc(-c2cc3c(Nc4ccc5c(cnn5Cc5ccccc5)c4)ncnc3s2)c1.O=C(O)C(F)(F)F	36
O=[N+]([O-])c1cccc(NC(=S)N2CCCN(Cc3ccc(C(F)(F)F)cc3)CC2)c1	11
CC1CN(Cc2ccc(-c3ccc(-c4nc5ccccc5[nH]4)cc3)cc2)CC(C)O1.O=C(O)C(F)(F)F (stereo unspecified)	48
CCc1cccc2c(C#N)cn(CC(=O)Nc3ccc(OC)cc3)c12	0
CC(C)c1sc(N2CCN(C)CC2)nc1C(=O)Nc1ccc(F)cc1C(F)(F)F.O=C(O)C(F)(F)F	3
CC(C(=O)Nc1ccc(Br)cc1Br)N1CCN(C(=O)c2ccco2)CC1 (stereo unspecified)	3
Clc1ccccc1C=NN=c1cc[nH]c2ccccc12	25
CO/C(=C\C=C\c1cc2cc(Cl)c(Cl)cc2[nH]1)C(=O)NCCCN1CCN(c2cccc(CCCO)c2)CC1	66
Cl.N=C(N)NN=Cc1ccc2ccc3ccccc3c2c1	34
COc1cccc(-c2nn(C)c3sc(C(=O)NCCN(C)Cc4ccccc4)cc23)c1	21
CCCC[C@H](NC(=O)OC(C)(C)C)C(=O)Nc1ccc(Cc2ccc(NC(=O)[C@H](CCCC)NC(=O)OC(C)(C)C)cc2)cc1	5

Structure (SMILES)	Inhibition [%]
COc1ccc2nccc([C@@H](O)CN3CCC(NCc4cc5cc(OC(F)(F)F)ccc5[nH]4)CC3)c2c1.O=C(O)C(=O)O	49
Fc1ccc2[nH]c(-c3ccc(-c4ccc(CN5CCN(c6ccncc6)CC5)cc4)cc3)nc2c1.O=C(O)C(F)(F)F	37
CN(C)CCOc1ccc(-c2cc(-c3ccc(Cl)c(O)c3)c(-c3ccncc3)o2)cc1.Cl	39
Cc1ccccc1CNc1noc(-c2sccc2Br)n1	0
CC(C)(CNCc1cccc(Oc2cccc(C(F)(F)F)c2)c1)c1nc(-c2ccnc(N)n2)c(-c2ccc(Cl)c(O)c2)[nH]1.Cl	23
COc1ccc(CN(C)CCCc2ccc(NC(=O)c3cccc4c(=O)c5cccc(F)c5[nH]c34)cc2)cc1OC	100
CC(CCc1ccccc1)NCC(O)c1cccc(C(F)(F)F)c1.Cl (stereo unspecified)	18
Cc1ccc(-c2nnc3c4ccccc4c(C)nn23)cc1S(=O)(=O)N1CCN(CCO)CC1	16
Cc1noc(C)c1-c1cccc(CNCc2cccc(-c3csc(-c4nc5ccccc5[nH]4)c3)c2)c1.O=C(O)C(F)(F)F	32
Cc1cnc(Nc2ccccc2)nc1N[C@@H](CCCN)C(=O)Nc1ccccc1.O=C(O)C(F)(F)F	0
COc1ccc(CCNc2nc(N)c3cc(OC)c(OC)cc3n2)cc1.Cl	16
COC(=O)c1cccc(CNCc2ccc(-c3ccc(-c4nc5cc(F)ccc5[nH]4)cc3)cc2)c1.O=C(O)C(F)(F)F	8
CCc1cn2c3c(cc(C(=O)N[C@@H](Cc4ccccc4)[C@H](O)CNC4CCCCC4)cc13)N(CC)S(=O)(=O)CC2.O=CO	8
Cc1ccn2cc(-c3ccc(NC(=O)c4ccc(Br)o4)cc3)nc2c1	100
Cc1ccc(C(NC(=O)Cc2ccccc2)c2ccc3cccnc3c2O)cc1 (stereo unspecified)	47
Nc1ncnc2cc(-c3cccc(NC(=O)Nc4ccccc4)c3)sc12	4
CCOc1ccc(C(Cc2ccccc2)NC(=O)c2cccnc2)cc1OCC (stereo unspecified)	0
Cc1cc(NCC(C)C)c2[nH]nc(-c3ccccc3)c2n1	9
